In PubChem BioAssay AID1721 (National Center for Advancing Translational Sciences (NCATS), 2009):
Hit rate of the full screen: of about 290,000 compounds, about 1,100 (0.38%) were called active. The sample holds actives, similar compounds and a random draw of the others, so the mix is not that of the screen. Values without a mark were called inactive. Calls follow the shape of the dose curve; as a rule, active = well fitted inhibition curve with a large enough effect; inconclusive = small, poorly fitted or top-dose-only effect, or another doubt; inactive = no such curve, though single readings can be large or run the other way.

Target: Pyruvate kinase (Leishmania mexicana) (UniProt Q27686)
Assay: qHTS Assay for Inhibitors of Leishmania Mexicana Pyruvate Kinase (LmPK)
Conditions: purified LmPK, Kinase-Glo ATP luminescence, 1 h; series mostly up to 57.5 µM; activity change, negative = inhibition: at the top concentration
Source text: NIH Chemical Genomics Center [NCGC] Malcolm Walkinshaw, Hugh Morgan, Linda Gilmore University of Edinburgh, UK MLPCN Grant: 1 R03 MH085697-01 NCGC Assay Overview: Pyruvate kinase (L. Mexicana) (LmPK) enzyme was supplied as a highly purified (>95% pure) sulphate-free preparation from University of Edinburgh, UK and assayed for its ability to generate ATP from ADP using phosphoenolpyruvate (PEP) as a substrate. ATP generation was detected in a coupled reaction by luciferase-mediated luminescence, an ATP-dependent process. […] The enzyme was assayed at an intermediate level of activity to screen for both inhibitors and activators.
NCGC Assay Protocol Summary: Three uL of enzyme mix (kept on ice) in assay buffer (50 mM Imidazole pH7.2, 50 mM KCl, 7 mM MgCl2, 0.01% Tween 20, 0.05% BSA) containing PEP (0.5 mM final concentration) and LmPK (0.1 nM final concentration) was dispensed into white solid bottom 1,536 well microtiter plates. 23 nL of compound were delivered by a pin tool and 1 uL of ADP mix in assay buffer (r.t; 0.1 mM final ADP concentration) was added. Plates were incubated at room temperature for 1 hour. Two uL of detection mix (Kinase-Glo, Promega; at 4 degree Celsius protected from light) was added and luminescence read by a ViewLux (Perkin Elmer) at 1 second exposure/plate. Data were normalized to the uninhibited and AC100 inhibition (no enzyme). To monitor activation, the first column contained a five-fold concentration of LmPK (0.5 nM).
% is scaled to controls: 0 for no effect and ±100 for the full control effect; potency is read from the fitted curve at half-maximal effect.

Pyruvate kinase (Leishmania mexicana), sequence (Q27686 whole entry, looked up): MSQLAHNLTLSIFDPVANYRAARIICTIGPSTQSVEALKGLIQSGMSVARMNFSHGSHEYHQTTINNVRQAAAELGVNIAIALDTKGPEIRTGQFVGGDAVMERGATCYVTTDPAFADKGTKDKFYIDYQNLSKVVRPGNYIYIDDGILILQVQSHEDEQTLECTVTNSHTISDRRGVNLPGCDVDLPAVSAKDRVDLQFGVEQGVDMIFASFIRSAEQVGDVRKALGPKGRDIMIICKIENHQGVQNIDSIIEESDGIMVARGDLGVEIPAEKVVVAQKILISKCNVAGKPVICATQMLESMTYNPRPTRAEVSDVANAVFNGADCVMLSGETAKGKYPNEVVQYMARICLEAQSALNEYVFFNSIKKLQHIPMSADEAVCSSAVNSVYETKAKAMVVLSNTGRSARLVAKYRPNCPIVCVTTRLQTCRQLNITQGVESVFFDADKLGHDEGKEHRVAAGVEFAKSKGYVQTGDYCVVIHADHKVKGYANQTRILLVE

SMILES	activity change, negative = inhibition	Potency
O=C(Nc1ccc(Cl)cn1)c1ccc2c(c1)OCCO2		28.2 µM (active)
CCOc1ccc(N(CC(=O)Nc2cccc(OC)c2)S(C)(=O)=O)cc1	5.61%	
COc1cccc(C(=O)NNC(=O)c2cccc(F)c2)c1	7.37%	
O=C(NCc1ccccc1Cl)C1CCN(c2ncnc3c2nc2n3CCCCC2)CC1	3.48%	
CC(C)N(C(=O)c1ccc(-c2ccccc2F)cc1)C(C)C	6.45%	
O=C(CN1C(=O)c2ccccc2C1=O)NCc1ccc(C(=O)O)cc1	-1.42%	
COc1ccc(C(=O)Nc2ccc(F)cc2F)cc1		14.1 µM (active)
Oc1ccc2ccccc2c1N=Nc1nccs1	-17.8%	
CN(C)C(=O)Cn1c(=O)n(S(=O)(=O)c2ccccc2)c2ccccc21	1.22%	
COc1cccc(CCNC(=O)c2cccc(NC(=O)C3=C(C)OCCS3)c2)c1	0.922%	
Oc1ccc(N=Nc2nccs2)c(O)c1		25.1 µM (active)
O=C(c1ccc(F)cc1)n1c(=S)nc2ccccn21		5.01 µM (active)
COCCn1cnc2c1c(=O)n(Cc1ccc(Br)cc1)c(=O)n2Cc1ccccc1	-0.873%	
COC(=O)C(C(=O)OC)C1c2ccccc2C=C(C2CC2)N1C(=O)OC (configuration not stated)	-6.03% [at 11.5 µM]	
COc1ccc(Sc2nc(-c3ccccc3)ncc2OC)cc1	7.75%	
COC(=O)C1=C(C(=O)OC)[C@@H]2Nc3ccccc3[C@@]23C[C@@H](C(=O)OC)N(S(=O)(=O)c2ccc([N+](=O)[O-])cc2)C3=N1	-0.378% [at 11.5 µM]	
CCOC(=O)c1c(S(=O)(=O)Nc2cccc(Cl)c2)c(C)n(C)c1C	-1.98%	
CCCCNC(=O)N(O)C1N(/N=C/c2ccccc2O)C(=S)SC1(C)C (configuration not stated)	-7.29%	
CSCCC(NS(=O)(=O)c1ccccc1F)C(=O)N1CC=C(c2ccccc2)CC1 (configuration not stated)	-4.3%	
O=C(c1ccc(F)cc1)n1cc(C(=S)N2CCOCC2)c2ccccc21	0.959%	
Cn1cc([N+](=O)[O-])c(C(=O)Nc2cnn(Cc3ccc(F)cc3)c2)n1	-0.993%	
Cc1cccc(N2CCN(S(=O)(=O)c3ccc4[nH]c(=O)c(=O)[nH]c4c3)CC2C)c1 (configuration not stated)	5.52%	
CC(=O)Nc1ccc(NS(=O)(=O)c2ccc3c(c2)NC(=O)CC(=O)N3)cc1	-2.09%	

SMILES	activity change, negative = inhibition	Potency
COc1cccc(C(=O)Nc2ccc(N3CCN(C(=O)c4ccco4)CC3)cc2)c1	2.21%	
c1ccc(-c2noc(-c3cccs3)n2)nc1		11.2 µM (active)
Cc1nc2cc3c(cc2s1)OCO3	4.7%	
O=C(NC1CCN(C(=S)Nc2ccc(Cl)cc2)CC1)C1CCCCC1	-3.78%	
CC1(C(=O)O)CCC(C(=O)Nc2ccc(Cl)c(Cl)c2)C1(C)C (configuration not stated)	-1.16%	
COc1cc(CO)ccc1OCC(=O)Nc1cccc2ccccc12	-10.3%	
c1ccc2[nH]c(-c3nc4ccccc4[nH]3)nc2c1		8.91 µM (active)
CCOc1cccc(/C=N/N2C(=O)CSC2=S)c1O	-4.21%	
O=C(NCc1ccccc1)C1CCN(C(=O)Cc2ccccc2)CC1	-10.4%	
COc1ccc(-c2nc(-c3ccccc3)no2)c(OC)c1		14.1 µM (active)
CCOc1ccc(NC(=O)COc2ccc(S(=O)(=O)N3CCCC3)cc2)cc1	1.14%	
O=C(/C=C/NCc1ccc(F)cc1)c1ccccc1	-3.74%	
CCCn1c(C(C)Nc2nc(-c3ccc(C)cc3)cs2)nc2cc(Cl)c(N3CCCCC3)cc21 (configuration not stated)	-7.73%	
O=C(CN1CCCCCC1)Nc1ccc(Br)cc1[N+](=O)[O-]	-3.41%	
COCCCNC(=S)NC(=O)c1ccc([N+](=O)[O-])cc1	0.0876%	
Cc1nonc1C(=O)N/N=C/c1ccc(O)cc1		8.91 µM (active)
O=C(Cn1c(=S)nc2ccccn21)N1CCc2ccccc2C1	-1.24%	
COc1ccc2oc(=O)c(C(=O)N3CCCC3)cc2c1	0.323%	
O=C(COc1ccc(S(=O)(=O)Nc2cccc(C(F)(F)F)c2)cc1)N1CCOCC1	-2.94%	
CC(=O)Nc1ccc(NC(=O)c2ccc3c(c2)C(=O)N(c2ccccc2C)C3=O)cc1	-0.612%	
COc1ccc(C2=Nc3cc(C)ccc3OC2)cc1		11.2 µM (active)
CN1CCN(c2ccc(NC(=O)c3ccccc3)cc2)CC1	-4.74%	
N/C(=N\OC(=O)c1cc(-c2ccccc2)nc2ccccc12)c1ccncc1	0.803%	

SMILES	activity change, negative = inhibition	Potency
Cc1onc(C(=O)Nc2ccc3c(c2)OCO3)c1[N+](=O)[O-]	-3.39%	
Cc1occc1C(=O)Nc1nnc(-c2ccncc2)s1	-6.6%	
Brc1ccc2nc(N3CCCC3)sc2c1	-0.864% [at 11.5 µM]	
O=C(Nc1cccc([N+](=O)[O-])c1)c1ccc2c(c1)OCO2	-0.962%	
CC(=O)C1=C(C)NC(=O)NC1c1ccc2c(c1)OCO2 (configuration not stated)	-1.41%	
COc1ccc(-n2c(-c3ccc(OC)c(OC)c3)n[nH]c2=S)cc1		20 µM (active)
CN1CCN(C(=O)C(=O)c2cn(CC(=O)N3CCCC3)c3ccccc23)CC1	-2.77%	
COc1ccc(NS(=O)(=O)c2ccc3oc(SCC(N)=O)nc3c2)cc1	-3.65%	
Cc1ccc(-n2c(-c3ccc(Cl)cc3)n[nH]c2=S)cc1		14.1 µM (active)
COc1ccccc1Cc1nc(-c2ccc(C)cc2)no1	-1.63%	
C=CCN1c2ccccc2[C@]23C[C@@H](C(=O)OC)N(S(=O)(=O)c4ccc([N+](=O)[O-])cc4)C2=NC(C(=O)OC)=C(C(=O)OC)[C@H]13	-3.12% [at 11.5 µM]	
CC(=O)Oc1ccccc1C(=O)Nc1ncc([N+](=O)[O-])s1		12.6 µM (active)
CC(C)CC(=O)NC(=S)NNC(=O)c1cccc([N+](=O)[O-])c1	4.18%	
O=C(Nc1ccccc1)c1ccc2c(c1)OCCCO2	-16.5%	
COC(=O)C(C)n1cnc2c(nnn2-c2ccc(F)cc2)c1=O (configuration not stated)	-6.91%	
CC1(C(=O)NNC(=S)NCC2CCCO2)CC1(Cl)Cl (configuration not stated)	-6.61%	
Cc1ccc(C(=O)O/N=C(\N)c2ccccn2)cc1Cl	-8.52%	
COc1ccc(C(=O)/C=C/Nc2ccccn2)cc1		12.6 µM (active)
Cc1occc1C(=O)Nc1cccc(Cn2cccn2)c1	-22.2%	
O=C(NCCCNC(=O)c1ccccc1Cl)c1cnccn1	3.78%	
Cc1cc(C(=O)N/N=C/c2ccc(O)c([N+](=O)[O-])c2)c(C)n1-c1ccc(F)cc1	-1.12%	
